Structures are written as SMILES. “And” between values parts separate entries of the source, which are not always exact repeats. Equal values may be shown once. This is part of a sample that, as a whole, favours compounds with a hit. Of some 83,000 tested, about 20% had one in any assay.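 Treatment: one concentration, 48 hours, 96-well format. Scoring: percent growth, with anything below 10 considered active.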 Unmarked numbers belong to inactive results. The source made the active and inactive calls.

Common to all, as to assay: NCI-60 one-dose screen, 48 h (100 = growth as untreated, 0 = no growth, -100 = all killed)
Common to all, as to details: 10 µM unless noted

The test system of test [1] is SK-MEL-2 melanoma.
For test [2], the system named is EKVX NSCLC.
The subject of test [3] is SN12C renal.
The test system of test [4] is UO-31 renal.
Test [5] concerns TK-10 renal.
The test system of test [6] is ACHN renal.
In test [7] the test system is CAKI-1 renal.
Test [8] relates to A498 renal.
Test [9] concerns HL-60(TB) leukemia.
The test system of test [10] is CCRF-CEM leukemia.

As to `CCCCS(=O)(=O)Cl`, the growth was 106% in test [1]; 94.8% in test [2]; 104% in test [3]; 100% in test [4]; 103% in test [5]; 110% in test [6]. Also, the growth in test [7] is 100%; in test [8], 97.9%; in [9], 105%; in test [10] it was 103%.
With `COc1cc2c(cc1OC)[C@@H]1C(=O)c3ccc4c(c3O[C@@H]1CO2)C[C@H](C(C)C)O4`, the growth in [1] is 91%; in test [2], 26.7%; in test [3], 86.9%; in [4] it was 46.1%; in [5] it was 70.3%; in test [6] it was 59.3%. The growth in test [7] was 45.1%; in [8] it was 86.8%; in test [9], 19%; in test [10] it was 42.6%.
Consider `CC[C@H](C)[C@H](NC(=O)[C@H]1CCCCN1C)C(=O)N(C)[C@H](C(=O)NC12CC(C(=O)N[C@@H](Cc3ccccc3)C[C@H](C)C(=O)OC)(C1)C2)C(C)C`, for which the growth is 89.3% in [1]; 102% in [2]; 99% in test [3]; 95.1% in test [4]; 98.4% in [5]; 106% in test [6]. The growth in test [7] was 95.9%; in test [8] it was 112%; in test [9], 114%; in [10], 103%.
Turning to `CN(C)C(=S)SSC(=S)N(C)C`, the growth in test [1] is 109% and 108%; in test [2], 69.4% and 92.7%; in [3], 106% and 94.8%; in [4], 79.1% and 80.5%; in [5] it was 106% and 101%; in test [6] it was 100%. Also, the growth in test [7] was 90.9%; in test [8] it was 95.1%; in test [9] it was 113%; in test [10], 68% and 91.5%.
For the molecule `CCN(CC)CCn1c(=O)n(C)c2ccccc21`, the growth in test [1] was 109%; in [2] it was 114%; in test [3] it was 108%; in test [4], 92.5%; in test [5] it was 111%; in [6], 114%. Moreover, the growth is 102% in [7], 104% in test [8], 107% in [9] and 103% in [10].
As to `CC1OC(=O)C(C(C)C)NC(=O)C(C(C)C)OC(=O)C(C(C)C)NC(=O)C(C)OC(=O)C(C(C)C)NC(=O)C(C(C)C)OC(=O)C(C(C)C)NC(=O)C(C)OC(=O)C(C(C)C)NC(=O)C(C(C)C)OC(=O)C(C(C)C)NC1=O` (centres undefined), the growth in [1] was -22.4% (active); in test [2] it was -23.9% (active); in test [3] it was 3.04% (active); in [4] it was 6.58% (active); in test [5], 24.6%; in [6], -16.5% (active). Besides, the growth was -5.02% (active) in [7], -53.2% (active) in test [8], -44.6% (active) in [9] and -20.1% (active) in test [10].
For `CCOC(=O)C1C(C=C(C)C)C1(C)C` (centres undefined), the growth was 121% in test [1]; 110% in [2]; 104% in [3]; 120% in test [4]; 107% in test [5]; 100% in test [6]. The growth was 95.8% in test [7], 105% in test [8], 117% in test [9] and 82.6% in test [10].
With `Nc1nc(=S)nc(N)[nH]1`, the growth in test [1] was 101%; in [2], 92.9%; in test [3], 80.5%; in test [4], 74.1%; in [5] it was 136%; in test [6], 103%. Besides, the growth in test [7] is 101%; in test [8], 98.4%; in test [9] it was 92.6%.
`CC[PH+](CC)CC.O=COC1OC([S-])C(OC=O)C(OC=O)C1OC=O.[Au+]` (centres undefined): the growth in [1] is -72.5% (active); in test [2], -41.2% (active); in test [3], -90.9% (active); in [4], -91.2% (active); in [5], -97.7% (active); in test [6], -99.7% (active). Also, the growth is -92.8% (active) in test [7], -82.2% (active) in test [8], -33.3% (active) in test [9] and -11.4% (active) in test [10].
For `O=c1[nH]c(=O)n(Cl)c(=O)n1Cl`, the growth in test [1] is 114% and 96.7%; in test [2] it was 107% and 101%; in test [3] it was 94.2% and 108%; in test [4], 84.3% and 86.7%; in test [5], 115% and 117%; in test [6] it was 109% and 107%. Besides, the growth was 101% and 108% in test [7]; 106% and 127% in [8]; 110% and 115% in [9]; 101% and 104% in test [10].
As to `CC[C@H](C)[C@H](NC(=O)CN(C)C)C(=O)N(C)[C@H](C[C@@H](OC(C)=O)c1nc(C(=O)NC23CC(C(=O)OC)(C2)C3)cs1)C(C)C`, the growth in test [1] is 37.5%; in test [2], 32.8%; in test [3], 31.3%; in [4], 50.1%; in test [5], 43.5%; in test [6], 46.9%. For the same molecule, the growth was 51.6% in [7], 9.1% (active) in [8], -18.9% (active) in test [9] and 6.24% (active) in [10].
Turning to `Cc1nnc([S-])o1.[Au+].c1ccc([PH+](c2ccccc2)c2ccccc2)cc1`, the growth is 47.9% in [1]; 87.3% in [2]; 40.8% in [3]; 55.1% in test [4]; 102% in test [5]; 0.817% (active) in [6]. Moreover, the growth in test [7] was 41.6%; in test [8], 90.5%; in test [9], 6.51% (active); in [10], 11.1%.
Take `COc1ccc(N)cc1OC`: the growth in [1] is 106%; in test [2] it was 111%; in [3], 89.2%; in test [4], 90.5%; in test [5], 120%; in test [6] it was 100%. In addition, the growth in test [7] was 99%; in test [8], 100%; in test [9] it was 114%; in test [10], 98.6%.

Values taken from PubChem BioAssay (NCI).
